The test system of this experiment is Vero E6 infected with SARS-CoV-2. As to the kind of experiment: morphology score (similarity to uninfected cells); higher = more like uninfected cells. Conditions: 24 h.
On to `Cc1ccc(-c2c(-c3nn(C)c4ncnc(N5CC[C@H](N6CCCCC6)C5)c34)cnn2C)cc1` (10 µM), for which the morphology score amounted to 0.14.

As for `CCOC(=O)[C@H](CCc1ccccc1)N[C@H]1CCc2ccccc2N(CC(=O)O)C1=O` [benazepril] (10 µM), the morphology score was determined as 0.413.

Take `CN(C)C/C=C/C(=O)Nc1cc2c(Nc3ccc(F)c(Cl)c3)ncnc2cc1O[C@H]1CCOC1` [afatinib] (0.833333 µM): the morphology score was -0.0622.

`COc1ccc2cc(C(C)C(=O)Oc3ccc(C(N)=S)cc3)ccc2c1` (stereo not given) (10 µM) showed a morphology score of 0.117.

Compound `NS(=O)(=O)NCc1csc2ccccc12` (10 µM) yielded a morphology score of 0.212.

For `CC(=O)c1ccc2c(c1)[C@H](NC(=O)c1ccc(F)c(Cl)c1)[C@H](O)C(C)(C)O2` [tonabersat] (10 µM), the morphology score was 0.372.

Take `C[N+]1(C)CCc2cc3c(cc2[C@H]1[C@@H]1OC(=O)c2c1ccc1c2OCO1)OCO3` [bicuculline-methochloride-(-)] (10 µM): the morphology score was -0.156.

`Nn1cnc2cc3ccccc3cc2c1=O` [centazolone] (10 µM) registered a morphology score of -0.195.

The compound `CC(C)(C)[C@]1(O)CCN2C[C@H]3c4ccccc4CCc4cccc(c43)[C@@H]2C1` [butaclamol] (10 µM) gave a morphology score of 0.273.

`O=C(O)Cc1ccc(CCNS(=O)(=O)c2ccc(Cl)cc2)cc1` [daltroban] (10 µM): the morphology score worked out at 0.136.

The compound `N#C/C(=C\c1ccc(O)c(O)c1)C(=O)OCCc1cccs1` (10 µM) displayed a morphology score of -0.0101.

In turn, `O=C(/C=C/N1C[C@H]2C[C@@H]1CN2c1ccccn1)c1ccccc1O` (10 µM) yielded a morphology score of -0.0425.

`CCOC(=O)/C=C(C)/C=C/C=C(C)/C=C/c1c(C)cc(OC)c(C)c1C` [etretinate] (10 µM) returned a morphology score of -0.112.

Consider `C=CCN1CC[C@]23c4c5ccc(O)c4O[C@H]2[C@@H](OCCOCCOCCOCCOCCOCCOCCOC)CC[C@@]3(O)[C@H]1C5` [naloxegol] (10 µM), for which the morphology score came out at 0.25.

Consider `NC(=O)c1ccc(-c2nc(-c3ccccn3)c(-c3ccc4c(c3)OCO4)[nH]2)cc1` (10 µM), for which the morphology score is -0.124.

`CN1CCN(CC(=O)N2c3ccccc3C(=O)Nc3cccnc32)CC1` [pirenzepine] (10 µM) showed a morphology score of -0.00972.

For the compound `O=C([O-])c1ccccn1.O=C([O-])c1ccccn1.O=C([O-])c1ccccn1.[Cr+3]` [chromium-picolinate] (10 µM), the morphology score is -0.0147.

Take `N#C[C@@H]1CCCN1C(=O)CNC12CC3CC(CC(O)(C3)C1)C2` [vildagliptin] (10 µM): the morphology score was 0.00182.

Compound `CC1(C)C(=O)N(c2ccc(C#N)c(C(F)(F)F)c2)C(=O)N1CCCCO` (10 µM) came in with a morphology score of -0.0623.

`OC[C@@H](O)[C@@H](O[C@@H]1O[C@H](CO)[C@H](O)[C@H](O)[C@H]1O)[C@H](O)[C@@H](O)CO` (10 µM) returned a morphology score of -0.0894.

In the case of `CCCCCCCCCCCCCCCCCC(=O)OCC(O)CO` (stereo not given) [monostearin] (10 µM), the morphology score was -0.0152.

Turning to `COc1cc2nc(N3CCN(C(=O)COc4c(OC)cccc4C(C)C)CC3)nc(N)c2cc1OC` (10 µM), the morphology score is -0.065.

`CNC[C@@H]1CC[C@@H](N)[C@@H](O[C@H]2[C@H](O)[C@@H](O[C@H]3OC[C@](C)(O)[C@H](NC)[C@H]3O)[C@H](N)C[C@@H]2N)O1` [micronomicin] (10 µM) registered a morphology score of 0.0697.

Take `CCOC(=O)[C@H](Cc1ccc([N+](=O)[O-])cc1)NC(=O)c1ccccc1` (10 µM): the morphology score amounted to 0.37.

`Cc1cccc(/C=C/c2ccccc2)n1` (10 µM) gave a morphology score of 0.0753.

`CC[C@H](C)[C@@H]1NC(=O)[C@H](Cc2ccc(OC)cc2)NC(=O)CCCSC[C@@H](C(=O)N2CCC[C@H]2C(=O)N[C@@H](CC(C)C)C(=O)NCC(N)=O)NC(=O)[C@H](CC(N)=O)NC(=O)[C@H](CCC(N)=O)NC1=O` [carbetocin] (10 µM) yielded a morphology score of 0.123.

`NC1=N[C@@]2(c3cc(NC(=O)c4ccc(F)cn4)ccc3F)COC[C@H]2CS1` (10 µM) came in with a morphology score of 0.00208.

In turn, `c1ccc2[nH]c(-c3cscn3)nc2c1` [tiabendazole] (10 µM) displayed a morphology score of 0.157.

Compound `CC(=O)N1CCN(c2ccc(OC[C@@H]3CO[C@@](Cn4ccnc4)(c4ccc(Cl)cc4Cl)O3)cc2)CC1` (racemic) [ketoconazole] (10 µM) showed a morphology score of 0.0784.

`O=c1cc(N2CCOCC2)oc2c(-c3cccc4c3sc3ccccc34)cccc12` (0.833333 µM) came in with a morphology score of 0.352.

With `C[C@@H](O)[C@H]1C(=O)N2C(C(=O)O)=C(SCCNC=N)C[C@H]12` [imipenem] (10 µM), the morphology score is -0.161.

`O=C(O)c1cc(/N=N/c2ccc(O)c(C(=O)O)c2)ccc1O` [olsalazine] (10 µM) yielded a morphology score of 0.062.

For the compound `CC(=O)OCC(=O)[C@@]1(OC(C)=O)[C@@H](C)C[C@H]2[C@@H]3C[C@H](F)C4=CC(=O)C=C[C@]4(C)[C@@]3(F)[C@@H](O)C[C@@]21C` [diflorasone-diacetate] (10 µM), the morphology score was determined as 0.0652.

Consider `O=C(NOCCO)c1cc(CN2OCCCC2=O)c(F)c(F)c1Nc1ccc(I)cc1F` (0.833333 µM), for which the morphology score is -0.175.

As to `CC(C)(C)NC(=O)[C@@H]1CN(Cc2cccnc2)CCN1C[C@@H](O)C[C@@H](Cc1ccccc1)C(=O)N[C@H]1c2ccccc2C[C@H]1O` [indinavir] (10 µM), the morphology score worked out at 0.0426.

Consider `CCCCOc1ccc(OCCCN2CCOCC2)cc1` [pramoxine] (10 µM), for which the morphology score is -0.0144.

For the compound `COc1cc(OC)c(C(=O)CCCCN2CCC3(CC2)NC(=O)NC3=O)cc1NS(=O)(=O)c1ccc(C(F)(F)F)cc1` (10 µM), the morphology score came out at 0.222.

`CCn1cc(C(=O)O)c(=O)c2ccc(C)nc21` [nalidixic-acid] (10 µM) showed a morphology score of -0.0613.

On to `Oc1ccc(Cl)cc1Cc1cc(Cl)ccc1O` [dichlorophen] (10 µM), for which the morphology score is 0.14.

As to `CC(=O)Nc1nnc(S(N)(=O)=O)s1` [acetazolamide] (10 µM), the morphology score stood at 0.0392.

Values taken from the supplement of paper PMC13380429.
